Assay outcomes as filed in PubChem BioAssay.
Anthrax LT inh – inhibitors of anthrax lethal toxin internalization | Cells, anthrax lethal toxin internalization, FRET ratio (460/530) | Potency, µM (top dose mostly 40 µM), for the others: at the highest dose activity change, negative = inhibition, most hits filed as inhibitors | 0.67% of 70,000 active | AID 912; also: % is scaled to controls: 0 for no effect and ±100 for the full control effect; nearly all actives have a fitted effect of over 50% in size
AmpC nodet inh – AmpC beta-lactamase inhibition, detergent-free assay; AmpC nitrocefin hydrolysis, absorbance 480 nm, no detergent; AID 585; 1.8% of 71,000 active; Potency, µM (top dose mostly 28.7 µM), for inactives: at the top dose activity change, negative = inhibition; P00811; also: % of control where 0% means no effect
Target sequence (P00811 whole entry, looked up): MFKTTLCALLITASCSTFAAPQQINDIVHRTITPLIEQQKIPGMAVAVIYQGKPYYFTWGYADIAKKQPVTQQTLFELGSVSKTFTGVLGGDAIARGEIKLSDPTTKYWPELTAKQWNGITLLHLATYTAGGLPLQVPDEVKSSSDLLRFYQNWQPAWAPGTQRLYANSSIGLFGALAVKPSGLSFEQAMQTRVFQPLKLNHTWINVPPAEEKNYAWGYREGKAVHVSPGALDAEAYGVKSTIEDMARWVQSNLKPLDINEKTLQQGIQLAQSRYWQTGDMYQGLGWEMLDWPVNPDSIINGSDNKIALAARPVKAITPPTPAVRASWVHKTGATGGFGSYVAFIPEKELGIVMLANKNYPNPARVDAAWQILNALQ
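AmpC in 20 mM phosphate buffer pH 7.0 was preincubated 15 min at room temperature with compounds. Nitrocefin (800 uM stock) was then added and hydrolysis followed at 480 nm every 20 s for 4 min.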
AmpC inh det – AmpC beta-lactamase inhibition, detergent assay | AID 584 | Potency, µM (series often up to 28.7 µM), without a hit: at the top dose activity change, negative = inhibition | P00811 | 0.09% of 71,000 active | purified AmpC, nitrocefin hydrolysis with detergent; active = well fitted curve in the direction sought with a large enough effect; inconclusive = small, poorly fitted or top-dose-only effect; also: % is scaled to controls: 0 for no effect and ±100 for the full control effect
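E. coli AmpC (5.3 nM) in 20 mM phosphate pH 7.0 with 0.01% Triton X-100, preincubated 15 min RT with compound; nitrocefin (2 uL of 800 uM stock) hydrolysis followed by 480 nm absorbance every 20 s over 4 min.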
Prx2 Sm inh – blocks S. mansoni peroxiredoxin 2 enzymatic activity. Potency, µM. 0.07% of 65,000 active. S. mansoni Prx2 activity coupled to TGR/GSH (TGR is thioredoxin glutathione reductase), NADPH fluorescence loss, qHTS
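qHTS, coupled TGR/Prx2 format; 15 min compound preincubation at RT; reaction started with H2O2 (2.5 mM aliquot); kinetic NADPH fluorescence decrease, ex 365/em 450 nm.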
An asterisk follows results filed as active; ? = inconclusive; / = not tested or not shown; [ ] = another dose, or the depositor's remark. Only some compounds are listed: those with a hit (about 2.6% of all), similar ones and a draw of the others. Unless noted, calls follow the shape of the full dose curve. Potency is read from the fitted curve at half-maximal effect.

SMILES | Anthrax LT inh | AmpC nodet inh | AmpC inh det | Prx2 Sm inh
CCN(CCCNC(=O)Cn1ncc2c(=O)oc3ccccc3c21)c1cccc(C)c1 | -16.2% | 2µM*[single pt active] | 11.8% | >57
CCC(C)NC(=O)c1ccc(CS(=O)(=O)c2ccc(OC)cc2)o1 (stereo not drawn) | -7.4% | 3.98µM*[single pt active] | 12.0% | >57
c1ccc(C(CN2CCOCC2)c2ccccc2)cc1 | 3.2% | 18.9% | -2.6% | >57
CCOC(=O)C1CCN(CC(O)COc2ccc(C(C)=O)cc2)CC1 (stereo not drawn) | -10.6% | 3.16µM*[single pt active] | 11.9% | >57
C=CCn1c(CC(=O)OC)csc1=Nc1ccc(C(C)=O)cc1 | -11.4% | 21.0% | -0.6% | >57
Cc1cc(C(=O)CSc2nnc(-c3ccco3)o2)c(C)n1Cc1ccco1 | -6.1% | 28.3% | -2.7% | >57
COC(=O)c1ccc(-c2nn(C)c(=O)c3ccccc23)cc1 | -14.5% | 3.98µM*[single pt active] | 11.2% | >57
COc1ccc(CNc2ncncc2-c2cccc(C#N)c2)c(OC)c1 | -7.0% | 58.6% | -1.1% | >57
CC1CC(C)CN(S(=O)(=O)c2ccc(C(=O)Nc3nnc(-c4cccs4)o3)cc2)C1 (stereo not drawn) | 16.8% | -9.1% | 7.6% | >57
CCCCN(CCCC)CCn1cnc2c([nH]c3ccc(OC)cc32)c1=O | -14.3% | 3.98µM*[single pt active] | 12.6% | >57
COC(=O)c1ccc(NC(=O)NS(=O)(=O)c2ccc(C)cc2)cc1 | 5.9% | 0.2% | 1.0% | /
O=c1c(-c2nc3ccccc3o2)c2oc3ccccc3n2c2ccccc12 | 12.6µM* | 47.5% | -5.3% | >57
CCOC(=O)C1[C@H]2C(=O)N(C(C)c3ccc(OC)cc3)C[C@]23C=C[C@H]1O3 (stereo partly drawn) | ? | -10.8% | -2.3% | >57
Cc1ccc(CCNC(=O)CCNS(=O)(=O)c2ccc3c(c2)c(=O)n(C)c(=O)n3C)cc1 | 1.6% | 39.1% | 9.7% | >57
COc1ccc(C(C)N2CC34C=CC(O3)C(C(=O)OCC(C)C)C4C2=O)cc1 (stereo not drawn) | -9.0% | 3.98µM*[single pt active] | 14.8% | >57
CCCC(C)C(=O)Nc1ccc(Cl)cn1 (stereo not drawn) | 4.5% | 10.6% | -4.9% | >57
Cc1cc2c(nc1C)CCCN2C[C@H](C)O/N=C1/[C@H]2O[C@@H]2[C@@H](O)[C@H]2[C@H]1CCn1c(=O)n(-c3ccccc3)c(=O)n12 | -3.8%[8 µM] | / | / | /
CCOC(=O)C1CCCN(c2c(N3CCC(N4CCCCC4)CC3)c(=O)c2=O)C1 (stereo not drawn) | -22.0% | 3.98µM*[single pt active] | 12.8% | >57
O=S(=O)(c1ccccc1)N1CCC2(CCN(c3ccccc3)CC2)CC1 | ? | 26.1% | -0.2% | >57
CCn1ncc(C2=NOC(C(=O)Nc3c(C)nn(Cc4ccc(F)cc4)c3C)C2)c1C (stereo not drawn) | -14.2% | 48.3% | 18.0% | >57
CCCc1cc(C(=O)Nc2sc(C)c(CC)c2C#N)no1 | 12.6µM* | 3.98µM*[single pt active] | 12.8% | >57
CCOC(=O)C1CCN(c2c(NCCCN3CCN(Cc4ccccc4)CC3)c(=O)c2=O)CC1 | 2.7% | 18.8% | 9.8% | >57
COc1ccc(CCNC(=O)CSc2ncnc3c2oc2ccccc23)cc1OC | -15.4% | 57.9% | 11.5% | >57
Nc1nc2ccc(Oc3ccccc3)cc2s1 | -21.6% | -13.3% | -2.0% | >57
COc1cccc(C2CC(c3ccc(F)cc3)Nc3nc(N)nn32)c1 (stereo not drawn) | -0.8% | 2.51µM*[single pt active] | 10.6% | >57
SMILES | Anthrax LT inh | AmpC nodet inh | AmpC inh det | Prx2 Sm inh
CSc1ccc(C2C(C#N)=C(N)Oc3c2ccc(=O)c2c(C)oc(C)c32)cc1 (stereo not drawn) | -28.6% | 10µM* | -4.5% | >57
Cc1cccc(CCNC(=O)CN(C)S(=O)(=O)c2ccc3c(c2)c(=O)n(C)c(=O)n3C)c1 | -10.2% | 3.98µM*[single pt active] | 13.9% | >57
Oc1c(Cl)c(Cl)cc(Cl)c1Cl | -5.0% | -18.3% | 7.4% | /
O=C1c2ccccc2C(Nc2cccnc2)N1Cc1ccccc1Cl (stereo not drawn) | -14.6% | 3.98µM*[single pt active] | 12.0% | >57
COc1ccc(C2CC(C(F)(F)F)n3nc(C(=O)Nc4ccc5c(c4)OCO5)cc3N2)cc1 (stereo not drawn) | ? | 20.4% | 3.7% | >57
CCn1c(=O)c2cc(C(=O)N3CCCC3)sc2c2ccccc21 | -10.1% | 3.98µM*[single pt active] | 14.2% | >57
NC(=O)SCC(=O)Nc1cccc(Cl)c1 | 8.0% | 7.94µM* | 8.1% | /
O=C(CCCCn1c(=O)c2ccccc2n(CC(=O)NC2CCCC2)c1=O)NC1CCCC1 | 0.1% | -4.6% | 1.2% | >57
CSCC[C@H](NC(=O)OC(C)(C)C)c1nnc(SCC(=O)Nc2c(C)cccc2C)o1 | 3.0% | 34.8% | -2.1% | >57
COC(=O)c1c(C)oc2ccc(NS(=O)(=O)c3cc(OC)ccc3OC)cc12 | -9.4% | 57.6% | -6.0% | >57
CC(C)[C@]1(Cl)CC[C@@H]2[C@]3(C)CCC[C@@](C)(C(=O)O)[C@H]3C[C@H](Cl)[C@@]2(Cl)[C@H]1Cl | -19.7%[8 µM] | 1.6%[5.75 µM] | 7.9%[5.75 µM] | >57
COc1ccc(-c2cc(C(=O)NCc3ccccc3)no2)cc1OC | -1.3% | 0.398µM* | ? | ?
Clc1ccc(C(c2ccc(Cl)cc2)C(Cl)(Cl)Cl)cc1 | 6.31µM* | ? | 14.2% | /
O=C(COc1ccc2ccccc2c1Br)N1CCN(c2ccccn2)CC1 | 12.6µM* | 64.3% | -0.3% | >57
CCOC(=O)c1ccccc1NC1c2ccccc2C(=O)N1c1ccc(C)cn1 (stereo not drawn) | ? | 3.98µM*[single pt active] | 13.4% | >57
COc1ccc(OCc2nnc3n2N=C(c2ccc(Br)cc2)CS3)cc1 | ? | 3.98µM*[single pt active] | 11.9% | >57
O=C(Cn1c(=O)oc2cc(S(=O)(=O)N3CCCC3)ccc21)Nc1ccc(C(F)(F)F)cc1 | -17.1% | 10µM*[single pt active] | 18.5% | >57
CCOc1ccc(-n2c(Cc3cc(=O)[nH]c(=O)[nH]3)nnc2SCc2cccnc2)cc1 | -8.5% | 3.98µM*[single pt active] | 12.2% | >57
OC(COc1ccc(Cl)c2ccccc12)CN1CCN(c2ccccn2)CC1 (stereo not drawn) | 10µM* | 83.7% | 7.4% | >57
O=C(Nc1cc(Cl)ccc1Cl)c1noc2c1CCCC2 | -15.6% | 3.98µM*[single pt active] | 10.9% | >57
COc1cc(-c2noc(-c3ccco3)n2)cc(OC)c1OC | -8.8% | 30.6% | -1.2% | >57
Cc1ccc(NC(=O)CSC(N)=O)cc1Cl | 14.8% | 12.6µM* | 24.6% | >57
CC(C)[C@H](CO)Nc1nc(Nc2cccc(Cl)c2)c2ncn(C(C)C)c2n1 | 12.6µM* | 106.9% | 12.7% | >57
O=C(O)c1ccc2cc(-c3ccc(O)c(C45CC6CC(CC(C6)C4)C5)c3)ccc2c1 | 10µM* | / | / | /
